Out of some 220,000 compounds screened, about 10 (0.005%) were called active. No stated cut-off is given here; in the data, active means maximum fold increase above about 1.5; inconclusive means no clear call, values can overlap the other calls; inactive means below that; tested in PC3 cells. These entries were drawn from the full list.

A short description of this assay: enhancers of HSV replication in host cells, fold increase, host cell viability (AID 1956). The settings on record: HSV replication augmentation in cells; fold increase: measured here: primary screen fold increase 10 uM, at 10 µM, stronger effect = higher value; maximum fold increase: at 0.098 µM, stronger effect = higher value; viability: measured here: host cell viability series, at 25 µM, stronger effect = lower value.
On to `COc1ccc(C#Cc2c(-c3ccc(OC)cc3)oc3ccc(-c4ccc5c(c4)OCO5)cc23)cc1`, for which the fold increase was 0.99 and the outcome was inactive.
Taken in the same sequence, the figures for `Cc1nc(-c2ccccc2)sc1C1(C)CC(c2cccnc2)=NO1` (stereo not given) were 0.85 and “inactive”.
In the case of `COC(=O)c1sccc1NN1C(=O)c2ccccc2C1=O`, the fold increase amounted to 1.18 and the result was inactive.
As to `COCCN1C2=C(COC(C)(C)C2)C(=S)NC1c1ccccc1` (stereo not given), the fold increase turned out to be 0.95 and the result was inactive.
As to `O=C1N[C@@H](Cc2ccccc2)C(=O)N2[C@@H]3N(S(=O)(=O)c4ccc(F)cc4)c4ccccc4[C@]3(Br)C[C@@H]12`, the fold increase was 0.86 and the outcome was inactive.
For `CCOC(=O)C[C@H]1c2ccc(C(F)(F)F)cc2S(=O)(=O)N1c1ccccc1`, the fold increase came out at 0.88 and the outcome was inactive.
Consider `Cc1ccc(S(=O)(=O)N(C)C)cc1NC(=O)c1n[nH]c(=O)c2ccccc12`, for which the fold increase worked out at 0.73 and the result was inactive.
On to `O=C(NCc1ccccc1)c1ccc(S(=O)(=O)Nc2cccc(C(F)(F)F)c2)cc1`, for which the fold increase came out at 0.83 and the outcome was inactive.
Consider `O=C1CC(Cc2ccc(Cl)cc2)C(=O)N1c1cc(Cl)ccn1` (stereo not given), for which the fold increase amounted to 1.23 and the outcome was inactive.
Take `O=C(O)C(F)(F)C(NCc1ccccc1)c1ccccc1` (stereo not given): the fold increase was 0.84 and the result was inactive.
Consider `CCN(CC)CCNCC(=O)Nc1ccc(Oc2ccccc2)cc1`, for which the fold increase turned out to be 0.94 and the outcome was inactive.
Consider `NS(=O)(=O)c1ccc(NC2=CC(c3ccc(F)cc3)N(c3ccc(S(N)(=O)=O)cc3)C2=O)cc1` (stereo not given), for which the fold increase worked out at 1.05 and the result was inactive.
In the case of `CC(C)(C)c1ccc(/C=C2\Oc3c(ccc(O)c3CN3CCN(CCO)CC3)C2=O)cc1`, the fold increase stood at 1.25 and the outcome was inactive.
For `COc1ccc(CNC(=O)C2CC(c3ccc(C(F)(F)F)cc3)=NO2)cc1` (stereo not given), the fold increase is 0.93 and the result was inactive.
Taken in the same sequence, the figures for `CCN(CC)c1ccc(NC(=O)C2CCC(CNc3c(N4CCCC4)c(=O)c3=O)CC2)c(C)c1` (stereo not given) were 1 and “inactive”.
For the compound `COc1ccc(CCN2C(=O)N(c3ccc(OC)cc3)C(=O)C2CC(=O)Nc2ccc(OC)cc2)cc1` (stereo not given), the fold increase turned out to be 0.88 and the outcome was inactive.
`COC(=O)c1ccc(C(NC(=O)OCc2ccccc2)/C(F)=C/[C@@H](C)C(=O)O)cc1` (stereo not given in full): the fold increase came out at 0.86 and the outcome was inactive.
Consider `COC(=O)c1c(C)cc(O)c(C)c1O`, for which the fold increase was found to be 0.79 and the outcome was inactive.
The matching figures for `O=C1CC2(CCCC2)Oc2ccc(Cl)cc21`: 0.69 and “inactive”.
Taken in the same sequence, the figures for `CC(C)Oc1ccc(CCC(=O)NNC(=S)NCc2ccccc2)cc1` were 1.13 and “inactive”.
Taken in the same sequence, the figures for `CC(=O)N[C@H]1[C@H]([C@H](O)[C@H](O)CO)OC(C(=O)O)=C[C@@H]1O` were 0.87 and “inactive”.
For the compound `CC(CO)(CO)NC(=O)c1ccc(=O)[nH]n1`, the fold increase is 0.94 and the result was inactive.
Taken in the same sequence, the figures for `COC(C[C@@H](O)C[C@H](O)[C@H](C)OCc1ccccc1)OC` were 0.91 and “inactive”.
As for `COC(C[C@@H]1O[C@@H]1C(=O)[C@@H](C)OCc1ccccc1)OC`, the fold increase amounted to 0.81 and the outcome was inactive.
For the compound `COc1ccc(NC(=O)CSc2ncnc3[nH]ncc23)cc1`, the fold increase was determined as 1.02 and the outcome was inactive.
As to `CCOC(=O)c1ccc(NC(=O)c2c(NCc3ccccc3)[nH]c(=O)[nH]c2=O)cc1`, the fold increase was 0.87 and the outcome was inactive.
Turning to `O=C(NC(=O)N1CCSCC1)c1c(Cl)cccc1Cl`, the fold increase came to 1 and the outcome was inactive.
For `CNC(C)C#Cc1ccc2sc3cc(OC)c(OC)cc3c(=O)c2c1` (stereo not given), the fold increase amounted to 0.67 and the result was inactive.
The matching figures for `O=C(O)/C=C/c1ccc2c(c1)OCCO2`: 0.95 and “inactive”.
Take `C[C@H](NC(=O)c1nc[nH]c1C(=O)N[C@@H](C)C(=O)OC(C)(C)C)C(=O)OC(C)(C)C`: the fold increase is 0.88 and the outcome was inactive.
On to `CNC(=S)NNC(=O)c1ccc(N(C)C)cc1`, for which the fold increase was 1.02 and the result was inactive.
The matching figures for `COc1ccc(CNC(=O)[C@@H]2CC=C[C@@H]3CCN(C4CC4)C(=O)[C@@H]32)cc1`: 0.88 and “inactive”.
With `CN=C1C=C/C(=N/N=c2\ccn(O)cc2C)C=C1C`, the fold increase was 1.05 and the result was inactive.
For the compound `Cc1ccccc1Nc1c(-c2ccccc2)nc2ncccn12`, the fold increase turned out to be 1.06 and the outcome was inactive.
Regarding `O=C1CCCC(O)=C1N=Nc1ccc(S(=O)(=O)N2CCOCC2)cc1`, the fold increase came to 0.97 and the result was inactive.
For `COC(C[C@@H]1O[C@@H]1C(=O)[C@H](C)OCc1ccccc1)OC`, the fold increase was determined as 0.81 and the outcome was inactive.
On to `O=c1[nH]c(CSc2ccccc2)nc2c1oc1ccccc12`, for which the fold increase was 1.16 and the result was inactive.
For the compound `CCOC(=O)C1=NN(c2ccc(Cl)cc2)/C(=C/C2=NCCc3cc(OC)c(OC)cc32)S1`, the fold increase is 1.18 and the outcome was inactive.
With `CCn1c2ccccc2c2cc(NC(=O)Nc3ccc([N+](=O)[O-])cc3C)ccc21`, the fold increase worked out at 0.73 and the result was inactive.
Taken in the same sequence, the figures for `Cc1ccc(NC(=O)c2nc[nH]c2C(=O)N[C@@H](CCCCNC(=O)OC(C)(C)C)C(=O)OC(C)(C)C)cc1` were 0.74 and “inactive”.
Taken in the same sequence, the figures for `C/C=C/C(=O)Nc1ccc(N2CCN(c3ccc(C(F)(F)F)cn3)CC2)nc1` were 0.88 and “inactive”.
Regarding `CCC(=O)Nc1cccc(C2=NOC3(C2)C[C@@H](C(N)=O)N(C(=O)c2cc([N+](=O)[O-])cc([N+](=O)[O-])c2C)C3)c1` (stereo not given in full), the fold increase was determined as 1.3 and the outcome was inactive.
`CCCC[C@@H]1CN=C(N)N1CCCC`: the fold increase stood at 1.05 and the result was inactive.
As to `COC(C/C=C/C(=O)[C@@H](C)OCc1ccccc1)OC`, the fold increase turned out to be 0.77 and the result was inactive.
On to `Cn1ccnc1-c1nnn(-c2ccc(F)cc2)n1`, for which the fold increase was 1.06 and the outcome was inactive.
As to `CCOC(=O)c1cccc(NC(=O)c2ccc(F)cc2F)c1`, the fold increase is 0.77 and the outcome was inactive.
For the compound `O=C(N/N=C/c1ccccn1)c1cccnc1`, the fold increase came to 1.05 and the result was inactive.
With `COC(=O)C1=C[C@@H](C(=O)OC)[C@@H]2C3=C(C(=O)[C@]2(C)NC(=O)c2ccccc2)[C@H](C)n2c(=O)n(C)c(=O)n2[C@@H]3C1`, the fold increase was determined as 0.77 and the result was inactive.
With `C#CCOCCOCCOCCNc1nc(N2CCN(C(=O)C([C@@H](C)CC)n3cc(C(N)COC(=O)C(F)(F)F)nn3)CC2)nc(N2CCN(C(=O)[C@H](CCCCN)n3cc(C(N)CC(C)C)nn3)CC2)n1` (stereo not given in full), the fold increase turned out to be 0.79 and the result was inactive.
Take `C=C(C)COc1ccc(-c2nc(N)ncc2-c2ccccc2OC)c(O)c1`: the fold increase is 0.94 and the outcome was inactive.
The matching figures for `COCCN(C(=S)Nc1cccc(Cl)c1C)C(C)c1ccco1` (stereo not given): 1.01 and “inactive”.
In the case of `Cc1cccc(Nc2nc(NCCO)nc(N3CCCC3)n2)c1`, the fold increase was 0.73 and the outcome was inactive.
As for `Cc1nnc(Nc2ccccc2F)s1`, the fold increase worked out at 0.86 and the result was inactive.
Regarding `CC1(C)C2CC[C@]3(C)C(CC=C4[C@@H]5C[C@@](C)(CO)CC[C@]5(C(=O)O)CC[C@]43C)[C@@]2(C)CC[C@@H]1O` (stereo not given in full), the fold increase amounted to 1.01 and the outcome was inactive.
On to `C=C(C)CNC(=S)Nc1ccc(S(=O)(=O)Nc2cnc3ccccc3n2)cc1`, for which the fold increase is 0.94 and the outcome was inactive.

These data come from PubChem BioAssay AID1956 (SRMLSC, 2009).
